# These entries were drawn from the full list.
# aSyn 5UTR act = Activators via SNCA 5'UTR binding, MLPCN. alpha-synuclein 5'UTR reporter, activators screen. activity score, % (tested at 7.5 µM), hits read low. hit rate 7.1% among 300,000; in the data active = activity score below about -60%
# Numbers stand for hits; n = inactive.
SMILES,aSyn 5UTR act
COc1ccc(C(=O)NCCS(=O)(=O)NCCc2ccccc2)cc1,-72
CC(=O)c1cccc(NC(=O)c2ccc3c(c2)CCCC3)c1,-132
CCOC(=O)c1c(-c2ccc(-c3ccccc3)cc2)csc1NC(=O)CNCCN(C)C,n
Cc1ccc2nc(N(CCCN(C)C)C(=O)c3cc(-c4cccs4)nc4ccccc34)sc2c1,n
CN(C)c1ccc(N=Nc2ccc(C(=O)O)cc2)cc1,n
c1ccc(-n2ncc3c(NCCCN4CCOCC4)ncnc32)cc1,-97
O=C(/C=C/N1CCOCC1)c1ccc(-c2ccccc2)cc1,-123.2
CC(=O)Nc1ccc(-c2cn3ccsc3n2)cc1,-71.3
O=C(O)c1ccc(N/N=C/c2ccc3nccnc3c2)cc1,n
C=CCc1ccc(OC(=O)NC2CCCCC2)c(OC)c1,-106
CC(C)(C)NC(=O)NCCc1ccccc1,-95
CSc1ccc(/C=N/NC(=O)c2cccs2)cc1,-184.6
Cc1nc(SCc2ccccc2)nc2c1CCC2,-115.0
C(=N\Nc1nccc(-c2cccnc2)n1)/c1ccccc1,-108.0
Fc1ccc(-c2ccc(Nc3cccc(F)c3)nn2)cc1,-131
COc1cc2c(cc1NC(=O)COC(=O)C1CC(=O)N(Cc3ccco3)C1)oc1ccccc12 (stereo unspecified),-145.4
CCCN1CCC(NC(=S)Nc2ccc([N+](=O)[O-])cc2)CC1,-80.4
Cc1ccc(N=C2NC(=O)S/C2=C\c2ccco2)cc1,-63
O=C(CCc1ccccc1)Nc1cc2c(cc1Cl)OCCO2,-135
Cc1c2c(nc3ccccc13)CCC(C(C)(C)C)C2 (stereo unspecified),-116
COc1cc(/C=N/Nc2ccccc2[N+](=O)[O-])ccc1OC(=O)c1ccccc1F,-100
Cc1nc2ccc(NC(=O)c3ccc4ccccc4n3)cc2s1,-71.1
COc1ccc(Oc2ccc(C(F)(F)F)cc2N)cc1,-68.2
COc1ccc(NC(=O)c2c(Cl)nc3ccccn23)cc1,-142
N=c1oc2ccc(Cl)cc2cc1C(=O)Nc1ccc(F)cc1,-67.7
SMILES,aSyn 5UTR act
Cn1nccc1C(=O)Nc1ccc2c(c1)OCO2,-115
CCC(=O)Nc1nc(-c2ccc3c(c2)CC(C)N3S(C)(=O)=O)cs1 (stereo unspecified),-70.0
CCOc1ccc(NC(=O)Nc2cc(C)ccc2F)cc1,-199
Cc1ccccc1Nc1n[nH]c(C)c1[N+](=O)[O-],-65.0
Cc1ccc2nc(-c3cc(-c4ccccc4)no3)cn2c1,n
Cc1cc(/C=C(\C#N)C(=O)Nc2ccccc2)c(C)n1-c1cccnc1,-143
O=C1c2ccccc2NC(c2ccco2)N1/N=C/c1ccco1 (stereo unspecified),-92
Cc1ccc(C(=O)Nc2ccc(Br)c(C(F)(F)F)c2)cc1,-212
COC(=O)c1ccc(COc2ccc(/C=N/N3CCN(C)CC3)cc2)cc1,-127
CCOC(=O)c1ccc(N/C=C\C(=O)c2cccc(OC)c2)cc1,-131
O=C(/C(=C(\[O-])c1ccccc1)[n+]1ccc2ccccc2c1)c1ccc(Cl)cc1,-62.6
CC(C)(O)C#Cc1ccc(C(=O)NC2CCCCC2)s1,-98
O=C(Nc1ccc2nc3n(c(=O)c2c1)CCCC3)c1cccc([N+](=O)[O-])c1,-103
O=C(c1ccc([N+](=O)[O-])cc1)n1nc(-c2ccccc2)nc1NCc1ccccc1,-67
COCCn1c(C)cc(C(=O)Cn2nc(C(=O)O)c3ccccc3c2=O)c1C,-116
O=[N+]([O-])c1ccccc1N/N=C/c1ccc2c(c1)OCO2,-95.4
COc1ccccc1OCC(=O)N/N=C/c1c(O)ccc2ccccc12,n
CC1CCN(c2ccc(-c3cccc(NC(=O)C(F)(F)F)c3)nn2)CC1,n
COc1ccccc1N1CCN(c2ccnc3cc(Cl)ccc23)CC1,n
COc1cc(OC)cc(C(=O)N=c2sc3ccccc3n2C)c1,-149
O=C(/C=C/c1cccc(F)c1)c1ccc(N2CCOCC2)cc1,-80
CC(C)(C)c1ccc(Cn2cnc(-c3ccc([N+](=O)[O-])cc3)c2)cc1,-119
O=c1c2ccccc2nnn1CSc1ccccc1,-75
CCC(Sc1nncn1C)C(=O)Nc1nnc(-c2ccccc2Cl)s1 (stereo unspecified),-64
OCCNc1c2ccccc2nc2c(F)c(F)c(F)c(F)c12,-84
SMILES,aSyn 5UTR act
O=C(Nc1nc(-c2ccc(Cl)s2)cs1)c1ccco1,-203
Cc1ccc(-c2nnc(/C=C/c3ccccc3)o2)cc1,-136
CCOC(=O)c1ccc(-c2ccc(/C=N/NC(=O)CN(c3ccccc3Br)S(C)(=O)=O)o2)cc1,-140
CN(C)CCNc1ncnc2c1cnn2-c1ccc(Cl)cc1,-92.6
COc1ccc(/C=C/C(=O)c2ccc3c(c2)OCO3)c(OC)c1,-85
CC(=O)OCCc1c2ccccc2c(CCCN(C)C)c2ccccc12,n
CN(CCC#N)C(=O)c1cc2c(s1)-c1ccccc1SC2,-91.0
Cc1c(C(=S)Nc2ccccc2)cnn1-c1ccccc1,-108.1
Brc1ccc(N=Nc2ccc3ccccc3n2)cc1,n
COc1ccc2oc(C(=O)c3ccccc3)c(N)c2c1,-174
O=C(CCS(=O)(=O)c1ccccc1)Nc1nc2cc3c(cc2s1)OCO3,-65
CC1(C)CC(=O)c2c(O)cc(OCc3ccc([N+](=O)[O-])cc3)cc2O1,-150
CCOc1ccc2nc(NC(=O)CSc3ccccc3)sc2c1,-69
CCOC(=O)C(CC(=O)c1ccccc1)CC(=O)c1ccccc1,-105
CC(C)CCNC(=S)Nc1ccc(Br)cc1,-69.2
Cc1cc(NO)nc(-c2ccc(Br)cc2)n1,-278
COc1ccc(-c2csc(=Nc3ccccc3)n2CCO)cc1,-100
COc1ccc(-c2cn3cc(C(F)(F)F)cc(Cl)c3n2)cc1,-197
